Experimental data taken from PubChem BioAssay AID1053 (University of Pittsburgh Molecular Library Screening Center, 2008).
Where “and” joins values, the source holds several entries; their conditions need not be identical. Identical values can stand only once. Calls of active or inactive are those of the source. No rule for the calls is given here.

molecular target: Serine/threonine-protein kinase PLK1 (Homo sapiens) (UniProt P53350); experiment: Plk1 polo box domain binding inhibitors, SAR follow-up, biochemical, fluorescence polarization, purchased analogs (AID 1053); conditions: Plk1 PBD fluorescence polarization peptide binding; at 20 µM; hits give high values
Sequence (P53350 whole entry, looked up, the tested form may be a part): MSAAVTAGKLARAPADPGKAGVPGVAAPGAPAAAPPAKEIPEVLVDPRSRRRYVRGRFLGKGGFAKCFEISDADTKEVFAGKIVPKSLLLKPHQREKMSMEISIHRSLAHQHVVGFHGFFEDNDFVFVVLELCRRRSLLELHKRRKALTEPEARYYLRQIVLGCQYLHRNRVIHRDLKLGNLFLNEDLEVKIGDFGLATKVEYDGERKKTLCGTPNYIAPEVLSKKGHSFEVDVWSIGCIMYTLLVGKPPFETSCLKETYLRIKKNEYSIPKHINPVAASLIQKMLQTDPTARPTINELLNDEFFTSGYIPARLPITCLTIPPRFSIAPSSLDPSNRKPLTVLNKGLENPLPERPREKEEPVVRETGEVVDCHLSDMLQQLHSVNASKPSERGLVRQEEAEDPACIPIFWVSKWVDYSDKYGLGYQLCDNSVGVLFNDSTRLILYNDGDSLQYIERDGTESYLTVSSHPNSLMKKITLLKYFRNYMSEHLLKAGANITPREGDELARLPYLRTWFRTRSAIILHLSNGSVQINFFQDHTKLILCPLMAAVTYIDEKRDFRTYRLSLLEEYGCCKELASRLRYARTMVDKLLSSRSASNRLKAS

Row | SMILES | inhibition
1 | CCN(CC)CCOC(=O)c1ccc(N=Cc2c(O)n(Cc3ccccc3)c(=O)[nH]c2=O)cc1 | -220% (inactive)
2 | Cn1c(=O)[nH]c(=O)c2nc(-c3ccccc3)c(-c3ccccc3)nc21 | -33.3% (inactive)
3 | CCCOC(=O)c1ccc(NC(=O)c2ccc(OC)c([N+](=O)[O-])c2)cc1 | -17.9% (inactive)
4 | O=c1[nH]c(=O)c2nc(-c3ccc(Cl)cc3)cnc2[nH]1 | -45.5% (inactive)
5 | CC(=O)N(CN1C(=O)c2ccccc2C1=O)c1ccccc1Cl | -37.3% (inactive) and -49.8% (inactive)
6 | CC(=O)N(/N=C1\Sc2ccccc2C1=O)c1ccccc1Cl | -48.1% (inactive)
7 | CCOC(=O)c1ccc(NC(=O)c2ccc3snnc3c2)cc1 | -21.6% (inactive) and -22.3% (inactive)
8 | CCOC(=O)c1ccc(NC(=O)c2cc(=O)[nH]c3ccccc23)cc1 | -81.3% (inactive)
9 | COc1ccc(-c2nc3c(=O)n(C)c(=O)nc-3n(C)n2)cc1OC | 1.9% (inactive)
10 | COc1ccc(-c2nnc3[nH]c(=O)n(C)c(=O)c3n2)cc1 | -45.9% (inactive) and -39.6% (inactive)
11 | CCOc1ccc(-c2nc3c(=O)n(C)c(=O)nc-3n(C)n2)cc1OC | 34.4% (inactive)
12 | Cn1c(=O)[nH]c2nnc(-c3ccc(C(F)(F)F)cc3)nc2c1=O | -39.5% (inactive) and -40.5% (inactive)
13 | Cn1c(=O)[nH]c2nnc(-c3ccccc3)nc2c1=O | -31% (inactive)
14 | CC(=O)N(/N=C1\Sc2ccccc2C1=O)c1ccccc1C | 17.5% (inactive)
15 | O=C1NC(=O)C(=Cc2cc(Cl)c(OCc3ccc(C(=O)O)cc3)c(Cl)c2)C(=O)N1 | -37.4% (inactive)
16 | CCOC(=O)c1ccc(N=Cc2c(O)n(Cc3ccccc3)c(=O)[nH]c2=O)cc1 | -22.9% (inactive)
17 | CCOC(=O)c1ccc(NC(=O)C2CCCCC2C(=O)O)cc1 (configuration not stated) | -39.1% (inactive)
18 | COc1ccccc1N(CN1C(=O)c2ccccc2C1=O)C(C)=O | -46.9% (inactive)
19 | CC1CN(c2cc3nccnc3cc2F)CC(C)O1 (configuration not stated) | -46.8% (inactive)

Row | SMILES | inhibition
20 | CCCOC(=O)c1ccc(NC(=O)c2cc(-c3cccs3)nc3c(C)c(Cl)ccc23)cc1 | 36.6% (inactive)
21 | CCn1nc(-c2ccc(C(=O)OC)cc2)nc2c(=O)n(C)c(=O)nc1-2 | -9.29% (inactive)
22 | CC(=O)Oc1ccccc1N(/C=C1/Sc2ccccc2C1=O)C(C)=O | -290% (inactive)
23 | CCOC(=O)c1ccc(N=Cc2c(O)[nH]c(=O)[nH]c2=O)cc1 | 49.9% (inactive)
24 | CCOC(=O)c1ccc(NC(=O)C2CCC(C)CC2)cc1 (configuration not stated) | -28.3% (inactive)
25 | CCCOC(=O)c1ccc(NC(=O)c2c(F)c(F)c(F)c(F)c2F)cc1 | -41.6% (inactive)
26 | CC(=O)N(CN1C(=O)c2ccccc2C1=O)c1ccc(F)cc1 | -46.9% (inactive)
27 | COc1ccc(N(/N=C2\Sc3ccccc3C2=O)C(C)=O)cc1 | 30.5% (inactive)
28 | CC(=O)N(/C=C1\Sc2ccccc2C1=O)c1ccc(C)cc1 | -201% (inactive) and -215% (inactive) and -234% (inactive)
29 | Cc1ccc(N(CN2C(=O)c3ccc([N+](=O)[O-])cc3C2=O)C(=O)C(c2ccccc2)c2ccccc2)cc1 | -39.6% (inactive)
30 | CC(=O)N(CN1C(=O)c2ccccc2C1=O)c1ccccc1C | -32.5% (inactive) and -28.6% (inactive)
31 | CCN(CC)CCOC(=O)c1ccc(NC(=O)c2cc(OC)c(OC)cc2OC)cc1 | -46.3% (inactive)
32 | Cn1c(=O)c2nc(-c3ccccc3)c(=O)[nH]c2n(C)c1=O | -31.3% (inactive)
33 | CCOC(=O)c1ccc(N=Cc2c(O)n(-c3cccc(C)c3)c(=O)[nH]c2=O)cc1 | -57.1% (inactive)
34 | Cn1c(=O)[nH]c2nnc(-c3ccc(F)cc3)nc2c1=O | -42.3% (inactive)
35 | O=c1cc[nH]c2cc(N3CCOCC3)c(F)cc12 | -49% (inactive)
36 | COc1ccc(N(CN2C(=O)c3ccccc3C2=O)C(C)=O)cc1 | -43.9% (inactive) and -51.6% (inactive)
37 | CC(=O)N(/C=C1\Sc2ccccc2C1=O)c1cc(C(F)(F)F)ccc1Cl | -73.4% (inactive) and -36.2% (inactive)
